Test results reported in PubChem BioAssay (EPA / NIEHS).
The source made the active and inactive calls. Rule for the calls: active = hit-call score of the fitted dose curve at least 0.9, where 1 is the maximum; inactive = score below 0.9.

Assays:
[1] = read-out: Human Leukocyte Antigen - DR isotype (HLADR), HLA-DRA (gene 3122); assay: BSK_BE3C_HLADR: BioMAP Diversity Plus: BE3C Assay for Human Leukocyte Antigen - DR isotype (HLADR) Biomarker Activity (AID 2283032); conditions: primary human bronchial epithelial cells; actives raise or lower the signal
In short: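 Signal came from an ELISA for HLA-DR in human bronchial epithelial primary cells harvested 24 h after treatment; gain- and loss-of-signal fitting used DMSO controls as reference.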

[2] = read-out: Vascular cell adhesion molecule 1 (VCAM1), VCAM1 (gene 7412); assay: BSK_4H_VCAM1: BioMAP Diversity Plus: 4H Assay for Vascular cell adhesion molecule 1 (VCAM1) Biomarker Activity (AID 2283033); conditions: primary human endothelial cells (HUVEC); actives raise or lower the signal
In short: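 Endpoint derived from bidirectional fitting against DMSO controls of VCAM-1 ELISA signal in umbilical vein endothelial cells sampled at 24 h following treatment.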

[3] = read-out: Interferon-gamma inducible Protein 10 (IP10), CXCL10 (gene 3627); assay: BSK_BE3C_IP10: BioMAP Diversity Plus: BE3C Assay for Interferon-gamma inducible Protein 10 (IP10) Biomarker Activity (AID 2283034); conditions: primary human bronchial epithelial cells; actives raise or lower the signal
In short: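 Using primary human bronchial epithelial cultures, the assay captures IP-10 by ELISA one day (24 h) after exposure. Parallel SRB staining of total protein flags overt cytotoxicity. Fits run bidirectionally relative to DMSO.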

[4] = read-out: Monokine induced gamma interferon (MIG), CXCL9 (gene 4283); assay: BSK_BE3C_MIG: BioMAP Diversity Plus: BE3C Assay for Monokine induced gamma interferon (MIG) Biomarker Activity (AID 2283035); conditions: primary human bronchial epithelial cells; actives raise or lower the signal;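 note: MIG protein measured by ELISA in BE3C cultures after 24 h of dosing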
In short: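 MIG level was determined by ELISA after 24 h chemical treatment of primary human bronchial epithelial cells. Values were fitted bidirectionally with DMSO as the negative control and activity baseline.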

[5] = read-out: Transforming growth factor beta 1 (TGFb1), TGFB1 (gene 7040); assay: BSK_BE3C_TGFb1: BioMAP Diversity Plus: BE3C Assay for Transforming growth factor beta 1 (TGFb1) Biomarker Activity (AID 2283036;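 note: TGF-b1 protein level measured by ELISA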); conditions: primary human bronchial epithelial cells; actives raise or lower the signal
In short: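 In this human primary bronchial epithelial system, an ELISA quantified TGF-b1 one day after dosing. Endpoint changes in either direction were fitted relative to DMSO.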

[6] = read-out: urokinase plasminogen activator (uPA), PLAU (gene 5328); assay: BSK_BE3C_uPA: BioMAP Diversity Plus: BE3C Assay for urokinase plasminogen activator (uPA) Biomarker Activity (AID 2283038); conditions: primary human bronchial epithelial cells; actives raise or lower the signal;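 note: uPA protein level quantified by ELISA in cell cultures; uPA read one day after compound addition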
In short: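 Using confluent primary human lung bronchial epithelial cultures, we dosed chemicals, waited 24 h, then ran a uPA ELISA, fitting bidirectionally against DMSO.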

[7] = read-out: Urokinase-type plasminogen activator receptor (uPAR), PLAUR (gene 5329); assay: BSK_BE3C_uPAR: BioMAP Diversity Plus: BE3C Assay for Urokinase-type plasminogen activator receptor (uPAR) Biomarker Activity (AID 2283039); conditions: primary human bronchial epithelial cells; actives raise or lower the signal
In short: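 A uPAR ELISA serves as the readout, taken 24 h after treating primary human bronchial epithelial cells. Responses in either direction are fitted against DMSO, which defines baseline activity.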

[8] = read-out: Interleukin-6 (IL6), IL6 (gene 3569); assay: BSK_CASM3C_IL6: BioMAP Diversity Plus: CASM3C Assay for Interleukin-6 (IL6) Biomarker Activity for (AID 2283040); conditions: primary human coronary artery smooth muscle cells; actives raise or lower the signal
[9] = read-out: Tissue plasminogen activator (tPA), PLAT (gene 5327); assay: BSK_BE3C_tPA: BioMAP Diversity Plus: BE3C Assay for Tissue plasminogen activator (tPA) Biomarker Activity (AID 2283041); conditions: primary human bronchial epithelial cells; actives raise or lower the signal;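 note: tPA level quantified by ELISA one day after compound addition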
In short: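 Bidirectional curve fitting relative to DMSO defined activity, with tPA detected by ELISA in chemically treated human bronchial epithelial primary cells at 24 hours.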

[10] = read-out: Interleukin-8 (IL8), CXCL8 (gene 3576); assay: BSK_CASM3C_IL8: BioMAP Diversity Plus: CASM3C Assay for Interleukin-8 (IL8) Biomarker Activity (AID 2283042); conditions: primary human coronary artery smooth muscle cells; actives raise or lower the signal;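 note: IL-8 protein level quantified by ELISA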
[11] = read-out: Human Leukocyte Antigen - DR isotype (HLADR), HLA-DRA (gene 3122); assay: BSK_CASM3C_HLADR: BioMAP Diversity Plus: CASM3C Assay for Human Leukocyte Antigen - DR isotype (HLADR) Biomarker Activity (AID 2283043); conditions: primary human coronary artery smooth muscle cells; actives raise or lower the signal;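 note: cell-surface HLA-DR protein level quantified by ELISA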
[12] = read-out: Macrophage colony-stimulating factor (MCSF), CSF1 (gene 1435); assay: BSK_CASM3C_MCSF: BioMAP Diversity Plus: CASM3C Assay for Macrophage colony-stimulating factor (MCSF) Biomarker Activity (AID 2283044); conditions: primary human coronary artery smooth muscle cells; actives raise or lower the signal;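 note: M-CSF protein amount quantified by ELISA after 24 h exposure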
[13] = read-out: Low-density lipoprotein receptor (LDLR), LDLR (gene 3949); assay: BSK_CASM3C_LDLR: BioMAP Diversity Plus: CASM3C Assay for Low-density lipoprotein receptor (LDLR) Biomarker Activity (AID 2283045); conditions: primary human coronary artery smooth muscle cells; actives raise or lower the signal;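 note: LDLR protein level on the cell surface quantified by ELISA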
[14] = read-out: Monocyte Chemoattractant Protein-1 (MCP1), CCL2 (gene 6347); assay: BSK_CASM3C_MCP1: BioMAP Diversity Plus: CASM3C Assay for Monocyte Chemoattractant Protein-1 (MCP1) Biomarker Activity (AID 2283046); conditions: primary human coronary artery smooth muscle cells; actives raise or lower the signal;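 note: MCP-1 level quantified by ELISA 24 h after dosing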
[15] = BSK_CASM3C_Proliferation: Cell Proliferation Assessment in the BioMAP Diversity Plus: CASM3C Assay (AID 2283047); conditions: primary human coronary artery smooth muscle cells;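 note: sulforhodamine B total protein stain as relative cell number at 560 nm; sub-confluent cells exposed 48 h before staining; fitted both ways against DMSO so gain or loss of cell number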
[16] = read-out: Monokine induced gamma interferon (MIG), CXCL9 (gene 4283); assay: BSK_CASM3C_MIG: BioMAP Diversity Plus: CASM3C Assay for Monokine induced gamma interferon (MIG) Biomarker Activity (AID 2283048); conditions: primary human coronary artery smooth muscle cells; actives raise or lower the signal;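 note: MIG protein level measured by ELISA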
[17] = read-out: serum amyloid A (SAA), SAA1 (gene 6288); assay: BSK_CASM3C_SAA: BioMAP Diversity Plus: CASM3C Assay for serum amyloid A (SAA) Biomarker Activity (AID 2283049); conditions: primary human coronary artery smooth muscle cells; actives raise or lower the signal;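 note: SAA protein level quantified by ELISA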
[18] = BSK_CASM3C_SRB: Viability Assessment in the BioMAP Diversity Plus: CASM3C Assay (AID 2283050); conditions: primary human coronary artery smooth muscle cells;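 note: cells exposed to compound for 24 h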
[19] = read-out: Thrombomodulin, THBD (gene 7056); assay: BSK_CASM3C_Thrombomodulin: BioMAP Diversity Plus: CASM3C Assay for Thrombomodulin Biomarker Activity (AID 2283051); conditions: primary human coronary artery smooth muscle cells; actives raise or lower the signal;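 note: thrombomodulin protein level measured by ELISA 24 h after dosing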

Measured: AC50

CC(Oc1ccc(Cl)cc1Cl)C(=O)O (centres undefined)
inactive: all assays above

CCCCNC(=O)n1c(NC(=O)OC)nc2ccccc21
active: [19] 17.4 µM
inactive: all other assays above

OC(c1ccc(Cl)cc1)(c1cncnc1)c1ccccc1Cl (centres undefined)
active: [1] 25.9 µM | [3] 30.3 µM | [15] 27.6 µM | [19] 16.6 µM
inactive: all other assays above

CCCCC(CC)COC(=O)c1ccccc1C(=O)OCC(CC)CCCC (centres undefined)
active: [8] 7.31 µM
inactive: all other assays above

CS/C(C)=N/OC(=O)N(C)SN(C)C(=O)O/N=C(\C)SC
inactive: [4] | [5] | [6] | [7] | [9] | [11] | [13] | [19]
active: [1] 30.1 µM | [2] 31.1 µM | [3] 25.9 µM | [8] 35 µM | [10] 32.1 µM | [12] 28.9 µM | [14] 34.7 µM | [15] 6.19 µM | [16] 35 µM | [17] 20 µM | [18] 31.2 µM

O=C(Nc1ccccc1)Nc1ccnc(Cl)c1
active: [1] 34.7 µM | [7] 807 nM | [10] 13 µM | [15] 28.6 µM
inactive: all other assays above
